JMJD2A Tudor = inhibitors of human JMJD2A Tudor domain. Potency, µM (doses to about 114 µM), for inactives: top-dose activity change, negative = inhibition, usual class: inhibitors. O75164. actives 4.4% (n = 390,000). AlphaScreen JMJD2A-Tudor / H3K4me3 peptide binding; note: potency is the fitted concentration of half-maximal effect; % is set by controls: 0 for no effect and ±100 for the full control effect; nearly all actives have a fitted effect of over 50% in size
G9a block = blocks human histone lysine methyltransferase G9a | Q96KQ7 | G9a H3K9 monomethylation, AlphaScreen, 2 h | actives 8.8% (n = 350,000) | Potency, µM (series often up to 102 µM), for inactives: at the top dose activity, negative = inhibition, most hits filed as inhibitors; note: potency is the fitted concentration of half-maximal effect; % is set by controls: 0 for no effect and ±100 for the full control effect; nearly all actives have a fitted effect of over 75% in size
Target sequence (Q96KQ7 913-1193 limits assumed): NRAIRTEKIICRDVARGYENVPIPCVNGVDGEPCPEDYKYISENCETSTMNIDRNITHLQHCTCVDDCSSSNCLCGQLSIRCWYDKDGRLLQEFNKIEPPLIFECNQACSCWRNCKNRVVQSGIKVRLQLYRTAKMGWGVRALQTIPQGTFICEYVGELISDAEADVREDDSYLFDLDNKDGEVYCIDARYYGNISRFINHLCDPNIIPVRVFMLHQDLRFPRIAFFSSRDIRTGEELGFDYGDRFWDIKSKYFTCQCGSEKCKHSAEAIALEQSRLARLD
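Signal arises when biotinylated H3K9 peptide, once monomethylated, bridges streptavidin donor and antibody-captured acceptor beads. Enzyme at 20 nM was preincubated 15 min with test compounds; peptide 500 nM and SAM 20 uM then reacted for 2 h.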
CtBP-E1A inh = CtBP/E1A binding inhibition | AlphaScreen GST-E1A/His-CtBP binding, 1536-well; stronger effect = lower value | activity change, % (test concentration not listed) | actives 0.49% (n = 340,000) | AID 651724; in the data active = activity change below about -65%; inconclusive = mostly about -30% to -63%; note: % is set by controls: 0 for no effect and ±100 for the full control effect
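GST-E1A and His-tagged CtBP (125 nM each as 5X stock) were preincubated with pin-transferred compound for 2 h at 37 °C in the dark, then glutathione donor and nickel acceptor beads were added for 1 h before AlphaScreen reading.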
BAZ2B block = blocks human BAZ2B; AlphaScreen BAZ2B-H3K14Ac peptide displacement; Potency, µM (series often up to 114 µM), for the others: at the top dose activity change, negative = inhibition, most hits filed as inhibitors; actives 4.4% (n = 360,000); AID 504333; note: potency is the fitted concentration of half-maximal effect; % is set by controls: 0 for no effect and ±100 for the full control effect; nearly all actives have a fitted effect of over 60% in size
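AlphaScreen luminescence quantifies BAZ2B engagement of H3K14Ac peptide; the protein and biotinylated peptide are both at 50 nM final, buffer PBS pH 7.4 with 0.01% Tween-20, all steps at room temperature.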
Six1-Eya2 blk = Six1/Eya2 interaction inhibition. Q15475+O00167. AlphaScreen GST-Six1/His-Eya2 binding, biochemical; stronger effect = lower value. activity change, % (concentration not given with the values). actives 0.56% (n = 360,000); in the data active = activity change below about -65%; inconclusive = mostly about -30% to -63%; note: % is set by controls: 0 for no effect and ±100 for the full control effect
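GST-Six1 + His-Eya2 (5X stock: 250/500 nM); Tris pH 8.0, 300 mM NaCl, 0.05% BSA, 0.02% Tween 20; GSH donor/Ni acceptor beads; 1 h 37 °C dark; AlphaScreen readout.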
HP1b binding inh = HP1-beta chromodomain-methylated histone interaction inhibition; Potency, µM (top dose mostly 114 µM), inactives show at the top dose activity change, negative = inhibition, hits mostly inhibitors; P83916; actives 0.56% (n = 390,000); AlphaScreen HP1-beta / biotin-H3K9me3 peptide binding; note: potency is the fitted concentration of half-maximal effect; nearly all actives have a fitted effect of over 70% in size
Target sequence (P83916 whole entry, looked up): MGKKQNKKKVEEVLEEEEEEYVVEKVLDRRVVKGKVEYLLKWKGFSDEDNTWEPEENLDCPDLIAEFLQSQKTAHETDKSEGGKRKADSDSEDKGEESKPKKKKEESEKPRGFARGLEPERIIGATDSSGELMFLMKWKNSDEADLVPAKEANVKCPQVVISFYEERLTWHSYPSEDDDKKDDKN
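HP1-beta protein (50 nM final) preincubated 30 min at room temperature with biotinylated H3(1-18)K9me3 peptide (50 nM) in PBS pH 7.4, 0.01% Tween-20, then compound added for 30 min. AlphaScreen streptavidin donor/nickel chelate acceptor beads (10 ug/mL final), 30 min dark, luminescence read.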
The depositor's hits bear a star; ? = inconclusive; nt = no result given; [ ] = remark or other dose. Hits are enriched below; roughly 10% of the tested compounds scored in any of these assays. Unless noted, calls come from the whole dose curve; as a rule, active = well fitted inhibition curve with a large enough effect; inconclusive = small, poorly fitted or top-dose-only effect; inactive = no such curve, though single readings can be large or run the other way.

SMILES	JMJD2A Tudor	G9a block	CtBP-E1A inh	BAZ2B block	Six1-Eya2 blk	HP1b binding inh
CCN(CC)CCN(C(=O)c1ccc2c(c1)OCCO2)c1nc2ccc(C)cc2s1	?	79µM*	-20	35µM*	-13	18%
CSc1ccccc1C(=O)OCC(=O)N1CCCCCC1	-8%	nt	4	nt	8	6%
Cc1cccc(CNC(=O)CN2CC(C)Sc3ccccc32)c1 (stereo not given)	-25%	-34%[59 µM]	nt	-20%	nt	11%[57 µM]
COc1cc2[nH]c(=O)n(Cc3ccc(C(=O)NCc4ccccc4)cc3)c(=O)c2cc1OC	-6%	5%[59 µM]	nt	-1%	nt	40%
CN1CCN(C(=O)c2c(O)c3cccc4c3n(c2=O)CCC4)CC1	0%	14µM*	4	nt	0	39%
COc1ccc(NC(=O)Cn2nnc(C(=O)NCc3ccc4c(c3)OCO4)c2N)c(OC)c1	28µM*	7%[59 µM]	4	-4%	2	11%
COC(=O)CCCN1C(=O)NC(c2ccc(-c3ccccc3)cc2)C(C(=O)OCc2ccccc2)=C1C (stereo not given)	-17%	nt	-11	nt	4	9%
O=C(Nc1nc2ccccc2s1)c1ccc([N+](=O)[O-])o1	-4%	4%	nt	1%	-4	61%
CN(Cc1ccccc1)S(=O)(=O)c1ccc(N2CCOCC2)nc1	-3%	-7%	4	-1%	7	21%
Cc1ccnc(Nc2nc(-c3ccccc3)cs2)c1	-9%	-2%	nt	-19%	5	67%
Cc1ccc(CN(C(=O)c2ccco2)C(C(=O)NC2CCCC2)c2ccc(N3CCOCC3)cc2)cc1 (stereo not given)	-14%	28µM*	-9	-17%	-4	19%
Cc1ccccc1-n1c(C)n[nH]c1=S	20µM*	22µM*	-7	9%[57.1 µM]	-4	-4%
CC1CN(C(=O)/C=C/c2cccc([N+](=O)[O-])c2)CC(C)O1 (stereo not given)	0%	nt	8	nt	4	20%
COc1ccc(NS(=O)(=O)c2ccc3oc(=O)ccc3c2)cc1	4%	nt	14	-3%	-5	59%
CSCSC1=C(C#N)C(c2ccc(Cl)cc2)C(C(C)=O)=C(C)N1 (stereo not given)	nt	7.9µM*	nt	11%	nt	nt
Cn1c(=O)[nH]c(=O)c2c1[nH]c(=S)n2Cc1ccc(Cl)cc1	3.2µM*	0.89µM*	nt	22µM*	-5	14µM*
Cc1ccc(CCNC(=O)c2cn(C)c3ccc(S(=O)(=O)N(C)C4CCCCC4)cc3c2=O)cc1	-28%	-5%[59 µM]	nt	nt	nt	-1%
CC(=O)N1N=C(c2cccc([N+](=O)[O-])c2)OC1c1ccc(Br)cc1 (stereo not given)	?	45µM*	nt	?	-1	-11%
COc1ccc(C(=O)NCC(c2ccco2)N2CCc3ccccc32)c(OC)c1 (stereo not given)	-23%	23%[2.33 µM]	-6	?	-21	-11%
COC(=O)c1ccccc1NC(=O)C1CCCN(c2nnc(C)c3c(C)n(-c4ccccc4)nc23)C1 (stereo not given)	-3%	?	nt	79µM*	nt	41%
CCOc1ccc(/C=N/n2c(COc3ccccc3)n[nH]c2=S)cc1OC	20µM*	8.9µM*	nt	23%	-1	-10%
CCN(CC(=O)Nc1ccc(N2CCOCC2)cc1)C(=O)c1ccc(C#N)cc1	-14%	45µM*	1	-9%	-8	6%
CCOc1ccc(/C=N/N2CCN(Cc3ccccc3)CC2)cc1	?	40µM*	?	50µM*	?	?
Cc1ccc(S(=O)Cc2nc(-c3ccc(C(=O)NC(C)c4ccccc4)cc3)oc2C)cc1 (stereo not given)	-1%	?	nt	-15%	nt	36%

Screening data as filed in PubChem BioAssay.
